Assay results reported in PubChem BioAssay (Tox21).
Records with an inconclusive call do not appear. Calls of active or inactive are those of the source. Calls come from the whole dose curve; as a rule, active = well fitted curve in the direction sought with a large enough effect in the repeat runs; inconclusive = weak or mixed curves; inactive = no such curve, though single readings can be large; an effect the other way counts as inactive or inconclusive.

What was measured:
[1] = A CellTox Green Cytotoxicity Assay to monitor cytotoxicity in HEK293 cells - 32 hour (AID 1224881); note: nearly all actives have a fitted effect of over 40% in size
Procedure, shortened: (§1)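 Dead-cell fluorescence measured kinetically: asymmetric cyanine dye, HEK293, 600 cells/well, 5 h settle, 23 nL cpd/DMSO, 37 C, reads 0–40 h every 8 h.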

[2] = A CellTox Green Cytotoxicity Assay to monitor cytotoxicity in HepG2 cells - 0 hour (AID 1224882); note: nearly all actives have a fitted effect of over 35% in size
Procedure, shortened: (§2)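 First, HepG2 cells (600/well) mixed with reagent were plated; second, after 5 h at 37 C they received compounds via pintool; third, fluorescence was measured at 0 h through 40 h at 8 h intervals.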

[3] = A CellTox Green Cytotoxicity Assay to monitor cytotoxicity in HepG2 cells - 32 hour (AID 1224883); note: nearly all actives have a fitted effect of over 50% in size
Procedure, shortened: as §2

[4] = A CellTox Green Cytotoxicity Assay to monitor cytotoxicity in HEK293 cells - 8 hour (AID 1224884); note: nearly all actives have a fitted effect of over 35% in size
Procedure, shortened: as §1

[5] = qHTS RealTime-Glo MT Cell Viability Assay in HepG2 cells - 16 hour (AID 1224885); note: nearly all actives have a fitted effect of over 50% in size
Procedure, shortened: (§3)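 Viability was tracked continuously by NanoLuc luminescence from prosubstrate reduced by living HepG2 cells, at successive time points over 40 h of compound exposure. Cells with reagent were preincubated 5 h at 37 °C before compound addition.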

[6] = qHTS RealTime-Glo MT Cell Viability Assay in HEK293 cells - 24 hour (AID 1224886); note: top concentration of the series differs between compounds; nearly all actives have a fitted effect of over 50% in size
Procedure, shortened: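 Viability tracked continuously by luminescence as live cells reduce a prosubstrate for NanoLuc; HEK293 cells preincubated 5 h, compound-treated at 37 C, and read at 0, 8, 16, 24, 32 and 40 h.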

[7] = qHTS RealTime-Glo MT Cell Viability Assay in HEK293 cells - 8 hour (AID 1224887); note: top concentration of the series differs between compounds; nearly all actives have a fitted effect of over 50% in size
Procedure, shortened: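 600 HEK293 cells per well, dispensed already mixed with RealTime-Glo MT reagents. Compound dosing came 5 h later. The same wells were read for luminescence at 0, 8, 16, 24, 32 and 40 h of exposure at 37 C.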

[8] = A CellTox Green Cytotoxicity Assay to monitor cytotoxicity in HEK293 cells - 16 hour (AID 1224888); note: nearly all actives have a fitted effect of over 35% in size
Procedure, shortened: as §1

[9] = qHTS RealTime-Glo MT Cell Viability Assay in HepG2 cells - 0 hour (AID 1224889); note: nearly all actives have a fitted effect of over 50% in size
Procedure, shortened: as §3

[10] = A CellTox Green Cytotoxicity Assay to monitor cytotoxicity in HepG2 cells - 8 hour (AID 1224890); note: nearly all actives have a fitted effect of over 45% in size
Procedure, shortened: as §2
% is set by controls: 0 for no effect and ±100 for the full control effect.

COc1cccc(OC)c1C(=O)N[C@@H]1C(=O)N2[C@@H]1SC(C)(C)[C@@H]2C(=O)O
inactive: outcome [1] | Potency [2] | Potency [3] | outcome [4] | outcome [5] | Potency [6] | Potency [7] | outcome [8] | Potency [9] | outcome [10]

COCCOC[C@H](CC1(C(=O)NC2CCC(C(=O)O)CC2)CCCC1)C(=O)Oc1ccc2c(c1)CCC2 (stereo not given in full)
inactive: outcome [1] | Potency [2] | Potency [3] | outcome [4] | outcome [5] | Potency [6] | Potency [7] | outcome [8] | Potency [9] | outcome [10]

CC(=O)NC(=O)c1ccccc1O
inactive: outcome [1] | Potency [2] | Potency [3] | outcome [4] | outcome [5] | Potency [6] | Potency [7] | outcome [8] | Potency [9] | outcome [10]

C[N+]12CCC(CC1)C(OC(=O)C(O)(c1ccccc1)c1ccccc1)C2 (stereo not given)
inactive: outcome [1] | Potency [2] | Potency [3] | outcome [4] | outcome [5] | Potency [6] | Potency [7] | outcome [8] | Potency [9] | outcome [10]

COc1ccccc1OCC1CNC(=O)O1 (stereo not given)
inactive: outcome [1] | Potency [2] | Potency [3] | outcome [4] | outcome [5] | Potency [6] | Potency [7] | outcome [8] | Potency [9] | outcome [10]

CCC(C(=O)NC(=O)NC(C)=O)c1ccccc1 (stereo not given)
inactive: outcome [1] | Potency [2] | Potency [3] | outcome [4] | outcome [5] | Potency [6] | Potency [7] | outcome [8] | Potency [9] | outcome [10]

Cc1ncc([C@@H](CCCCCCc2ccc3c(n2)NCCC3)CC(=O)O)cn1
inactive: outcome [1] | Potency [2] | Potency [3] | outcome [4] | outcome [5] | Potency [6] | Potency [7] | outcome [8] | Potency [9] | outcome [10]

Cc1ccc(-c2ccccc2C#N)cc1
inactive: outcome [1] | Potency [2] | Potency [3] | outcome [4] | outcome [5] | Potency [6] | Potency [7] | outcome [8] | Potency [9] | outcome [10]

CCCCN(CCC(=O)OCC)C(C)=O
inactive: outcome [1] | Potency [2] | Potency [3] | outcome [4] | outcome [5] | Potency [6] | Potency [7] | outcome [8] | Potency [9] | outcome [10]

CC(C)(C)C(=O)c1ccccc1
inactive: outcome [1] | Potency [2] | Potency [3] | outcome [4] | outcome [5] | Potency [6] | Potency [7] | outcome [8] | Potency [9] | outcome [10]

CCCc1ncc(C[n+]2ccccc2C)c(N)n1
inactive: outcome [1] | Potency [2] | Potency [3] | outcome [4] | outcome [5] | Potency [6] | Potency [7] | outcome [8] | Potency [9] | outcome [10]

CC[N+](C)(CC)CCOC(=O)C1c2ccccc2Oc2ccccc21
inactive: outcome [1] | Potency [2] | Potency [3] | outcome [4] | outcome [5] | Potency [6] | Potency [7] | outcome [8] | Potency [9] | outcome [10]

C=CC(=O)OCCCl
inactive: outcome [1] | Potency [2] | Potency [3] | outcome [4] | outcome [5] | Potency [6] | Potency [7] | outcome [8] | Potency [9] | outcome [10]

O=C1NC(=O)C2CC=CCC12 (stereo not given)
inactive: outcome [1] | Potency [2] | Potency [3] | outcome [4] | outcome [5] | Potency [6] | Potency [7] | outcome [8] | Potency [9] | outcome [10]

CCN(C=O)CC
inactive: outcome [1] | Potency [2] | Potency [3] | outcome [4] | outcome [5] | Potency [6] | Potency [7] | outcome [8] | Potency [9] | outcome [10]

CC1CCC(CO)CC1 (stereo not given)
inactive: outcome [1] | Potency [2] | Potency [3] | outcome [4] | outcome [5] | Potency [6] | Potency [7] | outcome [8] | Potency [9] | outcome [10]

Cc1coc2ccccc2c1=O
inactive: outcome [1] | Potency [2] | Potency [3] | outcome [4] | outcome [5] | Potency [6] | Potency [7] | outcome [8] | Potency [9] | outcome [10]

CC(C)(C)OC(=O)c1cccc(N)c1
inactive: outcome [1] | Potency [2] | Potency [3] | outcome [4] | outcome [5] | Potency [6] | Potency [7] | outcome [8] | Potency [9] | outcome [10]

NC(=O)Cc1cccc2ccccc12
inactive: outcome [1] | Potency [2] | Potency [3] | outcome [4] | outcome [5] | Potency [6] | Potency [7] | outcome [8] | Potency [9] | outcome [10]

CCCCc1ccc2c(n1)[C@@H](c1ccc(OC)cc1C[C@H](C)C(=O)O)[C@H](C(=O)O)[C@H]2c1ccc2c(c1)OCO2
inactive: outcome [1] | Potency [2] | Potency [3] | outcome [4] | outcome [5] | Potency [6] | Potency [7] | outcome [8] | Potency [9] | outcome [10]

CCOC(=O)C(=O)CCCCCCl
inactive: outcome [1] | Potency [2] | Potency [3] | outcome [4] | outcome [5] | Potency [6] | Potency [7] | outcome [8] | Potency [9] | outcome [10]

CCCCCCCCCCOc1cc2c(=O)c(C(=O)OCC)c[nH]c2cc1OCC
inactive: cytotoxicity increase [1] 0.664% [at 6.97 µM] | cytotoxicity [2] 9.56% [at 6.97 µM] | cytotoxicity increase [3] -9.18% [at 6.97 µM] | cytotoxicity increase [4] 2.19% [at 6.97 µM] | activity change, negative = cytotoxic [5] 4.28% [at 6.97 µM] | activity change, negative = cytotoxicity [6] 3.7% [at 6.97 µM] | activity change, negative = cytotoxicity [7] 3.87% [at 6.97 µM] | activity change [8] 0.406% [at 6.97 µM] | activity change, negative = cytotoxicity [9] 9.73% [at 6.97 µM] | cytotoxicity increase [10] -1.8% [at 6.97 µM]
